Screens (PubChem)
Most compounds without a hit are left out; they make up all but 4.7% or so of the library.
ADAM17 inh: inhibits human ADAM17; actives 0.83% (n = 370,000); inhibition, % at 6.95 µM; AID 720648; P78536; recombinant ADAM17, EDANS/DABCYL FRET peptide cleavage;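 active = inhibition above the mean of compounds lying between control limits plus 3 SD, set per campaign, cut at about 8.5% in these data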
rCAG binder: binds r(CAG) RNA repeats; AID 651821; inhibition, % at 3 µM; r(CAG) RNA repeat, TO-PRO-1 dye displacement fluorescence; actives 1.3% (n = 370,000);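 active = inhibition above the plate cutoff, the mean of all test compounds on that plate plus 3 SD, cut at about 35% in these data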;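 also: higher means more dye released from RNA so lower well fluorescence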
Pemphigus Ab inh: human desmoglein-3 autoantibody binding inhibition. binding (percent of control), % at 10 µM. DSG3-coupled beads, scFv-anti-DSG3-GFP binding, flow cytometry; hits give low values. AID 588358. actives 0.48% (n = 310,000). P32926;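 active = binding more than 3 SD below its plate's average and above zero; inconclusive = below that plate limit but binding exactly zero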;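 also: hits lower antibody fragment binding to DSG3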
KLK7 zymogen act: activates the human kallikrein-7 zymogen; purified proKLK7, EDANS-DABCYL substrate fluorescence; 100% is mature enzyme control, 0% vehicle; activation, % at 7 µM; actives 0.9% (n = 370,000);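 active = activation above the mean of all tested compounds plus 3 SD, computed per campaign excluding outliers beyond control limits, cut at about 13% in these data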
Target sequence (P49862 whole entry, looked up): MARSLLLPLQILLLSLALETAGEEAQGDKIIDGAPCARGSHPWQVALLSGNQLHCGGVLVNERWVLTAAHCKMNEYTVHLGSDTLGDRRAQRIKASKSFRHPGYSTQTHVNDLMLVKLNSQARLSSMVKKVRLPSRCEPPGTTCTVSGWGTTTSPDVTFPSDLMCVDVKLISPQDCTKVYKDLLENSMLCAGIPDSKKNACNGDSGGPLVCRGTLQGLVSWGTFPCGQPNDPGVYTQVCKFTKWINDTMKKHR
ADAM10 inh: inhibitors of human ADAM10; O14672; recombinant ADAM10, EDANS/DABCYL FRET peptide cleavage, 3 h; inhibition, % at 7 µM; actives 0.62% (n = 370,000);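 active = inhibition above a per-campaign cutoff equal to the mean of compounds falling between control-based bounds plus 3 SD, cut at about 20% in these data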
MPTP block: blocks calcium-induced mitochondrial swelling; isolated mouse mitochondria, Ca2+ swelling absorbance, 30 min; inhibition, % at 10 µM; actives 1.4% (n = 360,000); AID 602449;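 active = inhibition of 50% or more, scaled per plate between neutral and stimulator controls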
ADAM10 confirm: human ADAM10 inhibition, confirmation; shares compounds with ADAM10 inh; ADAM10 QFRET peptide cleavage, EDANS fluorescence; inhibition, % at 6.95 µM; actives 1% (n = 2,100); AID 743208;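 active = inhibition above about 20% chosen separately for each screening run, limit read from the data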
ADAM17 counter: inhibits human ADAM17 in ADAM10 exosite counter-screen | shares compounds with ADAM10 inh | ADAM17 QFRET peptide cleavage, EDANS fluorescence | inhibition, % at 6.95 µM | actives 0.5% (n = 2,100);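 active = mean triplicate inhibition above the solvent-only control wells' mean plus 3 SD, cut at about 12% in these data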
ADAM10 counter: ADAM10 inhibition, counter-screen for ADAM17 exosite hits | inhibition, % at 6.95 µM | AID 743256 | actives 47% (n = 2,900) | recombinant ADAM10, EDANS/DABCYL FRET peptide cleavage, 3 h | shares compounds with ADAM17 inh;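 active = mean inhibition over the triplicate runs exceeds the activity threshold set in the earlier primary screen, cut at about 20% in these data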
ADAM17 confirm: confirmation of inhibitors of human ADAM17; AID 743257; recombinant ADAM17, EDANS/DABCYL QFRET peptide cleavage; inhibition, % at 6.95 µM; shares compounds with ADAM17 inh; actives 65% (n = 2,900);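 active = mean inhibition across replicates above the hit cutoff set in the primary screen, cut at about 8.5% in these data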
Hits are given with their value; – = inactive; ? = inconclusive; · = not tested or not shown.

SMILES	ADAM17 inh	rCAG binder	Pemphigus Ab inh	KLK7 zymogen act	ADAM10 inh	MPTP block	ADAM10 confirm	ADAM17 counter	ADAM10 counter	ADAM17 confirm
Cc1cc(NC(=O)CS(=O)(=O)c2cn(Cc3cccc(Cl)c3)c3ccccc23)no1	10.7	–	·	–	20.1	–	–	–	–	–
CC(C)(C)OC(=O)NCCCC[C@H](NC(=O)c1[nH]cnc1C(=O)Nc1ccccc1)C(=O)OC(C)(C)C	11	–	–	–	36	–	–	–	44	22
Cc1cc(N2CCN(CC(C)(C)O)C[C@@H]2C)ccc1N1CCN(CC(C)(C)O)[C@@H](C)C1	–	–	·	–	–	·	·	·	·	·
COc1ccccc1CNS(=O)(=O)c1cc(-c2cc(C)no2)ccc1C(C)C	11.0	–	·	–	31.8	–	–	–	–	11.6
COc1ccc(-c2cc(-c3cccs3)c(C#N)c(SCC(=O)NCc3ccccc3)n2)cc1	–	–	–	–	–	–	·	·	·	·
Cc1oc(-c2ccccc2Cl)nc1CS(=O)CC(=O)NCc1ccccc1Cl (stereo not given)	–	–	–	–	–	–	·	·	·	·
CC(C)(C)OC(=O)[C@H](Cc1ccccc1)NC(=O)c1nc[nH]c1C(=O)NCc1ccccc1	11.5	–	–	–	24.6	–	–	–	31.0	16.7
C[C@@H]1CCCCO[C@@H](CN(C)C(=O)Nc2ccc3c(c2)OCO3)[C@@H](C)CN([C@H](C)CO)C(=O)c2cc(NC(=O)Nc3ccc(C(F)(F)F)cc3)ccc2O1	9.8	–	·	–	21	·	–	–	42	22
CCOc1ccc(-c2cc(C(=O)NCc3ccccc3)[nH]n2)c(C)c1	–	–	·	–	–	–	·	·	·	·
O=C(Nc1ccc2c(c1)OCCO2)C(c1ccnc2ccccc12)N1CCC(Cc2ccccc2)CC1 (stereo not given)	19	–	·	–	37	–	–	–	–	10
CNc1ccc(Br)cc(C(=O)/C=C/c2ccc3c(c2)OCO3)c1=O	–	–	–	–	–	–	·	·	·	·
COc1ccc(C(=O)Nc2nc(-c3cccs3)cs2)cc1	10	–	?	–	21	–	–	–	–	–
COc1ccc(C2CC(O)(c3ccccc3)Oc3c(C)ccc(C)c32)cc1 (stereo not given)	18.6	–	–	–	35.8	–	–	–	–	12.9
O=C(/C=C1\NC2(CCCC2)Cc2ccccc21)C(=O)N/N=C/c1ccc(O)c(O)c1	12	–	–	–	22	–	–	–	–	9.4
CCOC(=O)[C@H]1[C@H]2COc3ccc(Br)cc3[C@@H]2N2C(=O)c3cc(Br)ccc3NC(=O)[C@@]12C	11.2	–	–	–	20.3	–	–	–	–	10.6
COc1ccc(OCCNC(=O)CSc2ccc(C(F)(F)F)cc2[N+](=O)[O-])cc1	–	–	–	–	–	–	·	·	·	·
CC(=O)C(N=Nc1ccccc1)(Sc1nnc(-c2ccccc2)n1-c1ccccc1)C(C)=O	13.8	–	–	–	26.2	–	–	–	–	10.5
CCC1(c2ccccc2)NC(=O)N(CC(=O)Nc2ccc(S(=O)(=O)N3CC(C)CC(C)C3)cc2)C1=O (stereo not given)	10.3	–	–	–	21.1	–	–	–	48.5	23.7
N#Cc1cccc(Nc2c3c(nc4ccccc24)CCC3)c1	–	–	–	–	–	–	·	·	·	·
Clc1ccc2c(-c3ccccc3)nc(-c3cccs3)nc2c1	–	–	·	–	–	–	·	·	·	·
COc1cccc(S(=O)(=O)Nc2ccc(C(=O)Nc3ccncc3)cc2)c1	–	–	–	–	–	–	·	·	·	·
COc1cc(NC(=O)CSc2nc3[nH]ncc3c(=O)n2-c2ccc(Cl)cc2)cc(OC)c1	11.9	–	·	–	30.6	–	–	–	25.7	13.2
CCOC(=O)c1c(C)[nH]c(C(=O)C(C)OC(=O)c2cccc(OCc3c(C)noc3C)c2)c1C (stereo not given)	13.4	–	–	–	29.9	–	–	–	47.4	22.5
CCc1c(C#N)c(SCCC(=O)Nc2ccc(F)cc2)nc2c1C(=O)CC(C)(C)C2	10.0	–	–	–	31	–	–	–	33	13
O=C(OCC(=O)N1CCOCC1)c1ccccc1OCc1ccccc1	–	–	·	–	–	–	·	·	·	·
SMILES	ADAM17 inh	rCAG binder	Pemphigus Ab inh	KLK7 zymogen act	ADAM10 inh	MPTP block	ADAM10 confirm	ADAM17 counter	ADAM10 counter	ADAM17 confirm
Cc1cccc(C(=O)Nc2cccc(NC(=O)c3ccccc3)c2)c1	10.3	–	–	–	25.9	–	–	–	–	10.8
CC(C(=O)Nc1ccccc1Br)c1ccc([N+](=O)[O-])cc1 (stereo not given)	–	–	–	–	–	–	·	·	·	·
CNC(=O)CCc1[nH]c2ccccc2c1Sc1ccccc1	9.1	–	–	–	20	–	–	–	–	–
COc1ccc(Cl)cc1NC(=O)COC(=O)c1cc(NS(=O)(=O)c2cccs2)ccc1O	–	–	–	–	–	–	·	·	·	·
COC(=O)c1cc(S(=O)(=O)NCC2CCN(Cc3cc(C)ccc3C)CC2)c[nH]1	–	–	·	–	–	–	·	·	·	·
CC(C)Cn1c(-c2ccc(Br)cc2)c[nH]c1=S	14	–	–	–	26	–	–	–	–	9.0
Cc1cccc(C)c1NC(=O)[C@@H]1CC(=O)O[C@@H]1c1ccccc1	–	–	·	–	–	·	·	·	·	·
CC1C/C=C/C=C/C=C/C=C/C(O[C@@H]2O[C@H](C)[C@@H](O)[C@H](N)[C@@H]2O)CC2OC(O)(CC(O)CC3OC3/C=C/C(=O)O1)CC(O)C2C(=O)O (stereo not given in full)	–	–	·	–	–	·	·	·	·	·
C=CCC[C@@H](Cc1ccc(F)cc1)C(=O)OC[C@@H](NC(=O)[C@H](CC=C)CC(=O)N(CCO)Cc1ccccc1)c1ccccc1	11	–	–	–	27	–	–	–	36	20
O=C(COc1ccc(Cl)cc1)Nc1nc(-c2cccs2)cs1	9.7	–	–	–	23	–	–	–	–	–
Cc1sc2ncnc(N3CCC(C(=O)N(C)CC(=O)Nc4ccc(Cl)c(C(F)(F)F)c4)CC3)c2c1C	12	–	–	–	23	–	–	–	48	25
CC(=O)Nc1sc(N)nc1-c1ccccc1	–	–	–	–	–	–	·	·	·	·
